# Measurements reported in ChEMBL document CHEMBL2218924, “A broad activity screen in support of a chemogenomic map for kinase signalling research and drug discovery” (Biochem J, 2013).
# Key:
# [1] = target: T1, Mitogen-activated protein kinase kinase kinase 5 (Homo sapiens) (UniProt Q99683); conditions: at 10 µM
# T1 sequence (whole entry): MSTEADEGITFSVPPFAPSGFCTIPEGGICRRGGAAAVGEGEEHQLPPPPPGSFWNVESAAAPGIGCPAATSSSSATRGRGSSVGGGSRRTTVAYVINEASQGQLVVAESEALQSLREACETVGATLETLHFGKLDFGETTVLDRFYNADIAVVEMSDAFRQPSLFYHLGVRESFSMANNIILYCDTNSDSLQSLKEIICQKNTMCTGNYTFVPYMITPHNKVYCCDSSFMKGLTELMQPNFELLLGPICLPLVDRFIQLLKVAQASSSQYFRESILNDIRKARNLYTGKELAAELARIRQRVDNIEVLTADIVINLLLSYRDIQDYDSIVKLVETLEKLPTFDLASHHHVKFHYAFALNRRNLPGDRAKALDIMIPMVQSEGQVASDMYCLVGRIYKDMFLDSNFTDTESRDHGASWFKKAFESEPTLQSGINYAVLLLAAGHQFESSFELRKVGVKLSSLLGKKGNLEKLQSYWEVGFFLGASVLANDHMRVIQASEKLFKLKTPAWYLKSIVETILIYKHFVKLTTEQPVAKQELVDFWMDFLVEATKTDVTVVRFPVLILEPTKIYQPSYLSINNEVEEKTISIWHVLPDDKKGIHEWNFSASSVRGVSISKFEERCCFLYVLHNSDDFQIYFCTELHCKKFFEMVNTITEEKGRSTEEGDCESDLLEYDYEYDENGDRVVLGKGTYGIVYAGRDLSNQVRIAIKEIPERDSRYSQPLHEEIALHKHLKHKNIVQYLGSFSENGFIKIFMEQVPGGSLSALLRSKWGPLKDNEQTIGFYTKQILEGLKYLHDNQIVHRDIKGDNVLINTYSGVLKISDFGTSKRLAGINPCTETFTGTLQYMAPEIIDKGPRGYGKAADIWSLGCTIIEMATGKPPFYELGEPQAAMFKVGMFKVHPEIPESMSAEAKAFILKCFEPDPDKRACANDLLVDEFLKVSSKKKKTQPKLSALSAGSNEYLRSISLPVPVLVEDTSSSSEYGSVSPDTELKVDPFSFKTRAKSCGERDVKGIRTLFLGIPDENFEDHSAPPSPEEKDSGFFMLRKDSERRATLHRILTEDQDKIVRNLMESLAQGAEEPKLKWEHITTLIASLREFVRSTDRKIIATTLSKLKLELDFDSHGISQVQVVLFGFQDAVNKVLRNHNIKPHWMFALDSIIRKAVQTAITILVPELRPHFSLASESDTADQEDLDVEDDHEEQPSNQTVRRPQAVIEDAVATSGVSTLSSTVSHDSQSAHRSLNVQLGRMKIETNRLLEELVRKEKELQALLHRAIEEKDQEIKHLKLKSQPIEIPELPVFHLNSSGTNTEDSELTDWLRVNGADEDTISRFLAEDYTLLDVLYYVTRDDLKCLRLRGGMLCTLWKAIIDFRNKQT
# [2] = target: Tyrosine-protein kinase ABL1 (Homo sapiens) (UniProt P00519); conditions: at 1 µM
# Chain of Tyrosine-protein kinase ABL1 (Homo sapiens) (P00519 whole entry): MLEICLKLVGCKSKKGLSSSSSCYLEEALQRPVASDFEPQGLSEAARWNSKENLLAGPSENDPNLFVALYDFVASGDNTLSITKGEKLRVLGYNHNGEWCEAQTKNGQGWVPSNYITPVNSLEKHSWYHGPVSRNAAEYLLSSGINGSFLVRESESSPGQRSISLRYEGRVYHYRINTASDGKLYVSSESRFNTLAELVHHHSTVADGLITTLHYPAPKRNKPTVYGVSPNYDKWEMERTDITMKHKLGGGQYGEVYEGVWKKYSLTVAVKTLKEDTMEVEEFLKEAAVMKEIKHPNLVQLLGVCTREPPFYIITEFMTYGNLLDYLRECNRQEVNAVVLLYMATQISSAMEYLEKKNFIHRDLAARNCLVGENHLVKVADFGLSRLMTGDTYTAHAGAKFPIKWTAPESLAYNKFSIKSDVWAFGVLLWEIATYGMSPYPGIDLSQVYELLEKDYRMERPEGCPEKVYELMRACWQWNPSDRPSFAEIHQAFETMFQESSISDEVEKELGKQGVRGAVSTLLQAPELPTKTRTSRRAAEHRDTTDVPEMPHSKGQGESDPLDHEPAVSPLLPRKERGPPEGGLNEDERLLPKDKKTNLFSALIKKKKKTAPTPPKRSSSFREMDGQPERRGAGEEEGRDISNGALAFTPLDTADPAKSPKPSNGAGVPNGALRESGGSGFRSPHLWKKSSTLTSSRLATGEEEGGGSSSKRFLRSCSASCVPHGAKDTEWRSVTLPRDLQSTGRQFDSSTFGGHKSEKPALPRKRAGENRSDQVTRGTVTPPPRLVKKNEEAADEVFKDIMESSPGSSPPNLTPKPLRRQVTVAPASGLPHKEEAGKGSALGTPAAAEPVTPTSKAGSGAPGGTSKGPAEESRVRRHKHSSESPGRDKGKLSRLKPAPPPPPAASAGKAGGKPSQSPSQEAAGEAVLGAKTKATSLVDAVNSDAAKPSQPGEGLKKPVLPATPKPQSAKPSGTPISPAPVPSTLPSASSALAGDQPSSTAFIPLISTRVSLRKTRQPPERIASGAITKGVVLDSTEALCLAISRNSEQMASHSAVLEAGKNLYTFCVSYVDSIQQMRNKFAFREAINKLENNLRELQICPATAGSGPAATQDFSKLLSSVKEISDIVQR
# [3] = target: Tyrosine-protein kinase ABL1 (Homo sapiens) (UniProt P00519); conditions: at 10 µM
# [4] = target: Tyrosine-protein kinase ABL2 (Homo sapiens) (UniProt P42684); conditions: at 1 µM
# Chain of Tyrosine-protein kinase ABL2 (Homo sapiens) (P42684 whole entry): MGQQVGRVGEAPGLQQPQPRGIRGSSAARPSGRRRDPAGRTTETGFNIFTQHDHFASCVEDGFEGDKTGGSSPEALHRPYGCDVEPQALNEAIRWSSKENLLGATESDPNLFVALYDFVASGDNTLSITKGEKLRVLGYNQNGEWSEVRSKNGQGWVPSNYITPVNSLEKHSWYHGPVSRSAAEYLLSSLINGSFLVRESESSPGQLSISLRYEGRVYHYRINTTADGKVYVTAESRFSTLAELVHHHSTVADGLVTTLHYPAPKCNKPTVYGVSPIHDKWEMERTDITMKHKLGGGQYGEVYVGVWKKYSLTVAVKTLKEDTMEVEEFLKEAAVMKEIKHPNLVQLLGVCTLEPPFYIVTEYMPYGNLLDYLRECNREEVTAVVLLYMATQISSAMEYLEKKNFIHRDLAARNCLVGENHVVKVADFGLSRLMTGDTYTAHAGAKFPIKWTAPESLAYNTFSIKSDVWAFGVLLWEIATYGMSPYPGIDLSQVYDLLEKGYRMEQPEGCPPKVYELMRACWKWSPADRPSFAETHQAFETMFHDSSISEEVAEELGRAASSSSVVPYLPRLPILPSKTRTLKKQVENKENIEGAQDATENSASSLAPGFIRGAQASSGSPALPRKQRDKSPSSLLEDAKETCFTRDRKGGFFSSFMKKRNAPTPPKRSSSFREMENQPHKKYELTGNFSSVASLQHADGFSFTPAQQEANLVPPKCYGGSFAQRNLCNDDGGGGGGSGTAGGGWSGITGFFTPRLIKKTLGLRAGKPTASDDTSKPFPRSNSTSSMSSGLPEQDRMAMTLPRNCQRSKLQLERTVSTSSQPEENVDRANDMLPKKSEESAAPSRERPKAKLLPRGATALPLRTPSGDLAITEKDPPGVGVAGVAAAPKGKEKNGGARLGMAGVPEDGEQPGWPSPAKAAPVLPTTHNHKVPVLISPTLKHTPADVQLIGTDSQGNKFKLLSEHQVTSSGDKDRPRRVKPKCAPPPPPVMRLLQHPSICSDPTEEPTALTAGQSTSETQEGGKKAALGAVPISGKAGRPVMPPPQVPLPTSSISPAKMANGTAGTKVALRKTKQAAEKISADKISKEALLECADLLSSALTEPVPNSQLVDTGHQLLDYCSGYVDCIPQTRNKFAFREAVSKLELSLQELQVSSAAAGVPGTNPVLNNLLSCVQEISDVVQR
# [5] = target: Tyrosine-protein kinase ABL2 (Homo sapiens) (UniProt P42684); conditions: at 10 µM
# [6] = target: T2, Aurora kinase A (Homo sapiens) (UniProt O14965); conditions: at 1 µM
# T2 sequence (whole entry): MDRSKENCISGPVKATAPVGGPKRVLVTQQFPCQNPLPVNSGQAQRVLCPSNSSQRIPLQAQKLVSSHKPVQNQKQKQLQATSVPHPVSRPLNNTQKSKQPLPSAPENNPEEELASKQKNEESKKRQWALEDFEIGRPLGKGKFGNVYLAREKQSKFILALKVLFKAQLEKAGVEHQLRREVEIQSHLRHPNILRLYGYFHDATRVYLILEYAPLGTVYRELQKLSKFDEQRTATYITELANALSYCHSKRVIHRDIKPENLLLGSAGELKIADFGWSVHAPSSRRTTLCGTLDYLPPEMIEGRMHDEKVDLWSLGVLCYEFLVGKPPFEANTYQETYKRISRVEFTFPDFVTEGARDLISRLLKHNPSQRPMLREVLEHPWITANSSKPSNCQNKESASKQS
# [7] = target: T2, Aurora kinase A (Homo sapiens); conditions: at 10 µM
# [8] = target: Aurora kinase B (Homo sapiens) (UniProt Q96GD4); conditions: at 1 µM
# Chain of Aurora kinase B (Homo sapiens) (Q96GD4 whole entry): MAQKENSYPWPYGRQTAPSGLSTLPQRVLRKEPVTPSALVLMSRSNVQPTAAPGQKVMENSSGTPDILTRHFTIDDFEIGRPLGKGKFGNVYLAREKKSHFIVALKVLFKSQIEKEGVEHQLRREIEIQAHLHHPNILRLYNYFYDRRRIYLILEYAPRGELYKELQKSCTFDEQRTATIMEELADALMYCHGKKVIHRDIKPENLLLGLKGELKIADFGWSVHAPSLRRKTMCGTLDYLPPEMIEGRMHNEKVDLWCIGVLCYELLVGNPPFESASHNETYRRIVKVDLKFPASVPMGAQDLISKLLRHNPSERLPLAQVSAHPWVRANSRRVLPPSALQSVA
# [9] = target: Aurora kinase B (Homo sapiens) (UniProt Q96GD4); conditions: at 10 µM
# [10] = target: T3, Protein kinase C zeta type (Homo sapiens) (UniProt Q05513); conditions: at 1 µM
# T3 sequence (whole entry): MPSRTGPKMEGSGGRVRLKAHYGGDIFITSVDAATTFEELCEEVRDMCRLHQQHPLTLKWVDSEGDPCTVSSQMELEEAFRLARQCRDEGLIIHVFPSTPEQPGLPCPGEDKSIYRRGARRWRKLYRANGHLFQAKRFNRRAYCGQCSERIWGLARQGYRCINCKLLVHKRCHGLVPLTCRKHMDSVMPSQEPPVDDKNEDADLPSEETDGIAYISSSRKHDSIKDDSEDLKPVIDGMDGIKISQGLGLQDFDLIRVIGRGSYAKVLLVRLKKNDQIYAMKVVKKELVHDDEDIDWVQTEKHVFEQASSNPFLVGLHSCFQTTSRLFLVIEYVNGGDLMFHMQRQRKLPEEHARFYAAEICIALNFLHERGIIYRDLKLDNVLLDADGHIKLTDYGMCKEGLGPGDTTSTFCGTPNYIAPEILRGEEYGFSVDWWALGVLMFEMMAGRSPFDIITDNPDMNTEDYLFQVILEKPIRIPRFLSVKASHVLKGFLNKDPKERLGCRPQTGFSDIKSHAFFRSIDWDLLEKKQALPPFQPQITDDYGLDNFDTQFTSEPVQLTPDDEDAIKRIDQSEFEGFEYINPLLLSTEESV
compound,measurement,setting,value
O=C1Nc2ccc(Cl)cc2/C1=C/c1cc(Cl)c(O)c(Cl)c1,residual activity,[1],87%
same,residual activity,[2],77%
same,residual activity,[3],42%
same,residual activity,[4],80%
same,residual activity,[5],42%
same,residual activity,[6],57%
same,residual activity,[7],24%
same,residual activity,[8],51%
same,residual activity,[9],2%
c1ccc(-c2cnc(Nc3ccc(OCCN4CCCC4)cc3)s2)cc1,residual activity,[10],106% (inactive)
same,residual activity,[2],61%
same,residual activity,[3],11%
same,residual activity,[4],46%
same,residual activity,[5],8%
same,residual activity,[8],67%
same,residual activity,[9],18%
COc1cc2nccc(Oc3ccc(NC(=S)NC(=O)c4ccccc4C)cc3)c2cc1OC,residual activity,[1],77%
same,residual activity,[2],22%
same,residual activity,[3],9%
same,residual activity,[4],50%
same,residual activity,[5],18%
same,residual activity,[6],0%
same,residual activity,[7],1%
same,residual activity,[8],2%
same,residual activity,[9],-1%
O=C1NC(=O)C(c2c[nH]c3ccccc23)=C1c1c[nH]c2ccccc12,residual activity,[10],78% (inactive)
same,residual activity,[3],68%
same,residual activity,[4],78%
same,residual activity,[5],25%
same,residual activity,[6],80%
same,residual activity,[7],45%
same,residual activity,[8],76%
same,residual activity,[9],20%
Cn1sc(=O)n(Cc2ccccc2)c1=O,residual activity,[1],92%
same,residual activity,[2],84%
same,residual activity,[3],83%
same,residual activity,[5],90%
same,residual activity,[6],83%
same,residual activity,[7],91%
same,residual activity,[8],88%
same,residual activity,[9],66%
CC(C)(C)n1nc(Cc2cccc3ccccc23)c2c(N)ncnc21,residual activity,[10],103% (inactive)
same,residual activity,[2],87%
same,residual activity,[3],28%
same,residual activity,[4],68%
same,residual activity,[5],18%
same,residual activity,[6],93%
same,residual activity,[7],104%
same,residual activity,[8],130%
same,residual activity,[9],87%
COc1ccc2c(c1)c(C1=C(c3c[nH]c4ccccc34)C(=O)NC1=O)cn2CCCN(C)C,residual activity,[2],107%
same,residual activity,[3],114%
same,residual activity,[4],113%
same,residual activity,[5],74%
same,residual activity,[6],100%
same,residual activity,[7],97%
same,residual activity,[8],39%
same,residual activity,[9],7%
CN([C@@H](Cc1ccc(OS(=O)(=O)c2cccc3cnccc23)cc1)C(=O)N1CCN(c2ccccc2)CC1)S(=O)(=O)c1cccc2cnccc12,residual activity,[3],86%
CN(C)S(=O)(=O)c1ccc2c(c1)/C(=C/c1cc3c([nH]1)CCCC3)C(=O)N2,residual activity,[2],77%
same,residual activity,[3],72%
same,residual activity,[4],114%
same,residual activity,[5],75%
same,residual activity,[6],36%
same,residual activity,[7],13%
same,residual activity,[8],-1%
same,residual activity,[9],1%
Cc1cc(C)c(/C=C2\C(=O)Nc3ccccc32)[nH]1,residual activity,[8],6%
same,residual activity,[9],0%
CC(C)[C@H](CO)Nc1nc(Nc2cc(N)cc(Cl)c2)c2ncn(C(C)C)c2n1,residual activity,[2],75%
same,residual activity,[3],15%
same,residual activity,[4],62%
same,residual activity,[5],8%
same,residual activity,[6],70%
same,residual activity,[7],47%
same,residual activity,[8],14%
same,residual activity,[9],2%
CCOC(=O)c1c(C)[nH]c(/C=C2\C(=O)Nc3ccccc32)c1C,residual activity,[8],74%
same,residual activity,[9],61%
O=C1Cc2c([nH]c3ccc(Br)cc23)-c2ccccc2N1,residual activity,[2],64%
same,residual activity,[3],39%
same,residual activity,[4],76%
same,residual activity,[5],45%
same,residual activity,[6],97%
same,residual activity,[7],66%
same,residual activity,[8],69%
same,residual activity,[9],15%
COc1ccc(COc2ccc(Cc3cnc(N)nc3N)cc2OC)cc1,residual activity,[3],117%
same,residual activity,[6],108%
same,residual activity,[7],111%
same,residual activity,[8],110%
same,residual activity,[9],76%
N#Cc1c(NC(=O)c2cccc3ccccc23)sc2c1CCCC2,residual activity,[1],80%
same,residual activity,[6],92%
same,residual activity,[8],69%
same,residual activity,[9],69%
O=S(=O)(NCCNC/C=C/c1ccc(Br)cc1)c1cccc2cnccc12,residual activity,[8],43%
same,residual activity,[9],8%
CSc1nc(-c2ccc(F)cc2)c(-c2ccnc(NC(C)c3ccccc3)c2)[nH]1 (centres undefined),residual activity,[1],86%
same,residual activity,[8],46%
same,residual activity,[9],13%
O=C1Nc2ccccc2/C1=C\c1c(Cl)[nH]c2ccccc12,residual activity,[1],70%
same,residual activity,[9],59%
O=C(CCCc1ccc(-c2ccccc2F)cc1)Nc1ccc(O)cc1,residual activity,[1],105%
same,residual activity,[2],110%
same,residual activity,[4],105%
same,residual activity,[5],86%
same,residual activity,[6],130%
same,residual activity,[7],102%
same,residual activity,[8],107%
same,residual activity,[9],91%
CCCC(=O)Oc1ccc2[nH]c(C(=O)c3cc4ccccc4[nH]3)cc2c1,residual activity,[2],102%
same,residual activity,[3],96%
same,residual activity,[6],71%
same,residual activity,[8],124%
same,residual activity,[9],47%
Fc1ccc(-c2nc3n(c2-c2ccncc2)CCS3)cc1,residual activity,[1],83%
same,residual activity,[4],96%
same,residual activity,[5],77%
NC(=O)c1ccc(-c2nc(-c3ccc4c(c3)OCCO4)c(-c3ccccn3)[nH]2)cc1,residual activity,[1],96%
same,residual activity,[3],92%
same,residual activity,[5],83%
same,residual activity,[8],89%
same,residual activity,[9],70%
O=C(Nc1ccc(Cl)cc1)c1ccccc1NCc1ccncc1,residual activity,[2],81%
same,residual activity,[3],52%
same,residual activity,[6],39%
same,residual activity,[7],18%
same,residual activity,[8],100%
same,residual activity,[9],37%
O=C(c1cc2cc(O)ccc2[nH]1)c1cc2cc(O)ccc2[nH]1,residual activity,[2],11%
same,residual activity,[3],-6%
same,residual activity,[4],27%
same,residual activity,[5],4%
same,residual activity,[6],23%
same,residual activity,[7],6%
same,residual activity,[8],9%
same,residual activity,[9],-1%
Oc1cccc(-c2nc(N3CCOCC3)c3oc4ncccc4c3n2)c1,residual activity,[9],92%
O=C1NC(=O)C(c2cn(CCCn3ccnc3)c3ccccc23)=C1Nc1ccccc1,residual activity,[1],76%
same,residual activity,[4],111%
same,residual activity,[5],60%
same,residual activity,[7],72%
O=C1NC(=O)C(c2cn(CCCO)c3ncccc23)=C1c1cnccn1,residual activity,[1],78%
same,residual activity,[6],78%
same,residual activity,[7],81%
same,residual activity,[8],14%
same,residual activity,[9],9%
CCN1/C(=C/C(C)=O)Sc2ccc(OC)cc21,residual activity,[3],79%
same,residual activity,[5],81%
same,residual activity,[9],122%
O=C1Cc2c([nH]c3ccc([N+](=O)[O-])cc23)-c2ccccc2N1,residual activity,[1],105%
same,residual activity,[2],47%
same,residual activity,[4],81%
same,residual activity,[5],76%
same,residual activity,[7],105%
same,residual activity,[8],48%
same,residual activity,[9],22%
Nc1nccc(-c2c(-c3ccc(F)cc3)ncn2C2CCNCC2)n1,residual activity,[5],65%
same,residual activity,[9],72%
O=c1c(-c2ccc(F)cc2)c(-c2ccncc2)[nH]n1-c1ccc(Cl)cc1,residual activity,[1],119%
same,residual activity,[3],68%
same,residual activity,[5],53%
CC(C)N(CCC(=O)c1ccc2ccccc2c1)Cc1ccccc1,residual activity,[9],83%
Nc1nc(Nc2ccc(S(N)(=O)=O)cc2)nn1C(=O)c1c(F)cccc1F,residual activity,[1],46%
same,residual activity,[4],34%
same,residual activity,[5],8%
COc1ccc(Cl)cc1NC(=O)Nc1cc(C)nc2ccccc12,residual activity,[2],87%
same,residual activity,[3],145%
same,residual activity,[6],89%
same,residual activity,[7],136%
CC(C)(C)c1nc2c3ccc(F)cc3c3c(=O)[nH]ccc3c2[nH]1,residual activity,[1],35%
same,residual activity,[5],100%
same,residual activity,[6],13%
same,residual activity,[7],25%
same,residual activity,[8],1%
same,residual activity,[9],-1%
O=S(=O)(c1cccc2cnccc12)N1CCCNCC1,residual activity,[5],80%
O=C(Nc1nc2ccccc2n1CCN1CCOCC1)c1cccc([N+](=O)[O-])c1,residual activity,[1],110%
same,residual activity,[4],100%
same,residual activity,[6],101%
same,residual activity,[7],103%
same,residual activity,[8],100%
same,residual activity,[9],40%
